Source: PubChem BioAssay
RGS4-Gao reg: human RGS4-Galphao interaction regulation. hit rate 0.33% among 220,000. Multiplexed bead flow cytometry, RGS4-Galphao binding; actives lie on both sides. P09471. binding response (% of control), % at 10 µM; in the data active means binding response below about 49% or above about 150%; inactive means in between;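 further: fluorescent Galphao activated with aluminum fluoride binding bead-coupled RGS4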
Target sequence (P09471 whole entry, looked up): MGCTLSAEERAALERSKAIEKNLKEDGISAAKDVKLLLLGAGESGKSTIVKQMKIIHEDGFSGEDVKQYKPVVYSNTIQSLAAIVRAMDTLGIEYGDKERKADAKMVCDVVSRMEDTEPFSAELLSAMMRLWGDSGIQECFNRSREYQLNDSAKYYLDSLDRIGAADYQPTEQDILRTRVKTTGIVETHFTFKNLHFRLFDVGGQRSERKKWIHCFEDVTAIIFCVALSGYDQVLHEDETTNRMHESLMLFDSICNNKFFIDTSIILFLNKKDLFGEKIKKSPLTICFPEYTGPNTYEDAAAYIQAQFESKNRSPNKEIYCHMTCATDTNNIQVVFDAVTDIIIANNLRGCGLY
RGS8-Gao: modulates binding of RGS8 to human Galphao. response (percent of control binding), % at 10 µM. hit rate 0.34% among 220,000. multiplexed bead flow cytometry; actives lie on both sides. P09471; in the data active means response below about 60% or above about 140%; inactive means in between;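 further: Galphao activated as the GDP aluminium fluoride complex binding bead-coupled RGS8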
GSH bead fluor: GSH bead compound fluorescence profile. hit rate 0.25% among 190,000. AID 1776. fluorescence (KMESF) at 10 µM. GSH beads flow cytometry, compound fluorescence 488/530 nm; stronger effect = higher value; in the data active means fluorescence above about 89;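 further: glutathione beads carrying GST-tagged Bcl family fusion proteins plus one bare bead set; values are compound well signal with DMSO vehicle wells as background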
Avidin fluor: avidin bead compound fluorescence profile; AID 1775; Avidin beads, compound fluorescence 488/530 nm, flow cytometry; stronger effect = higher value; fluorescence (KMESF) at 10 µM; hit rate 0.38% among 220,000; in the data active means fluorescence above about 47
RGS16-Gao: RGS16-Galphao interaction regulator (human); bead-based flow cytometry RGS16-Galphao binding, fluorescence; actives lie on both sides; hit rate 0.38% among 220,000; AID 1441; binding response (% of control), % at 10 µM;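 further: Galphao activated by GDP with aluminum fluoride before binding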
RGS7-Gao: modulates binding of RGS7 to human Galphao. Multiplexed bead flow cytometry; actives lie on both sides. binding response (% of control), % at 10 µM. P09471. hit rate 0.35% among 220,000. AID 1439; in the data active means binding response below about 49% or above about 150%; inconclusive means no clear call, values can overlap the other calls; inactive means in between;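 further: fluorescent Galphao held in activated GDP-AlF4 state binding bead-coupled RGS7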
RGS-Gao: modulates binding between human RGS4 and Galphao; shares compounds with RGS16-Gao; multiplexed bead flow cytometry, RGS–Galpha-o binding; RGS4–Galpha-o binding response, % at 10 µM; hit rate 99% among 1,600; AID 1504;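 further: fluorescently labeled Galpha-o bound to GDP with aluminium fluoride binding biotinylated RGS beads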
Target sequence (P09471 whole entry, looked up): as above
Target sequence (P49798 whole entry, looked up): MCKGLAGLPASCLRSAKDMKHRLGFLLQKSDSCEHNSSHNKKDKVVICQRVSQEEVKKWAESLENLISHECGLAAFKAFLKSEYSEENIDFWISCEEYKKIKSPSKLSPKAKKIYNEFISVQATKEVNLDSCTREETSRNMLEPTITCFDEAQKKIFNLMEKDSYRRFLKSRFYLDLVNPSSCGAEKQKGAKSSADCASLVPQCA
Biotin-avidin: biotin-avidin bead binding disruption counter-screen; shares compounds with RGS16-Gao; streptavidin beads, fluorescein-biotin binding, flow cytometry; inhibition, % at 10 µM; 1,700 tested, under 10 active; AID 1783;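 active means inhibition above 50%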;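 further: median green fluorescence of gated singlet beads compared with DMSO control wells; 0% = DMSO wells and 100% = complete loss of bead fluorescence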
RGS8-Gao single: confirmation of regulators of human RGS8-Galphao interaction; shares compounds with RGS16-Gao; bead-based flow cytometry RGS8-Galphao binding, fluorescence; actives lie on both sides; binding response (% of control), % at 10 µM; hit rate 3% among 1,700; AID 1836; in the data active means binding response below about 72% or above about 130%; inactive means in between;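 further: Galphao activated as GDP AlF4 complex before binding bead RGS8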
RGS7-Gao confirm: RGS7-Galphao interaction regulation, single point confirmation. response (percent of control binding), % at 10 µM. hit rate 7.8% among 1,700. bead-based flow cytometry RGS7-Galphao binding; actives lie on both sides. shares compounds with RGS16-Gao. AID 1837; in the data active means response below about 75% or above about 130%; inactive means in between;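 further: fluorescent Galphao activated with GDP and aluminum fluoride binding bead-coupled RGS7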
RGS16-Gao conf: RGS16-Galphao interaction regulation, single point confirmation; hit rate 4% among 1,700; bead-based flow cytometry, RGS16-Galphao binding; actives lie on both sides; shares compounds with RGS16-Gao; response (% of control binding), % at 10 µM; AID 1838; in the data active means response below about 74% or above about 130%; inactive means in between;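 further: Galphao activated as the GDP aluminium fluoride complex binding bead-coupled RGS16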
RGS4-Gao single: confirmation of regulators of human RGS4-Galphao interaction; shares compounds with RGS16-Gao; RGS4-Galphao binding, multiplexed bead flow cytometry; actives lie on both sides; binding response (% of control), % at 10 µM; hit rate 4% among 1,700; in the data active means binding response below about 74% or above about 130%; inactive means in between
RGS19-Gao conf: confirmation of regulators of human RGS19-Galphao interaction | shares compounds with RGS16-Gao | bead-based flow cytometry RGS19-Galphao binding; actives lie on both sides | response (percent of control binding), % at 10 µM | hit rate 5% among 1,700; in the data active means response below about 50% or above about 160%; inactive means in between;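 further: 100% = no compound control and 0% = blank background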
* marks the source's active call; other numbers are inactive results; ? = inconclusive; · = no result given; [ ] = remark or other dose. An excerpt weighted towards active compounds, which were near 1.2% of everything screened. Unless noted, how the calls were made is not given here.

SMILES | RGS4-Gao reg | RGS8-Gao | GSH bead fluor | Avidin fluor | RGS16-Gao | RGS7-Gao | RGS-Gao | Biotin-avidin | RGS8-Gao single | RGS7-Gao confirm | RGS16-Gao conf | RGS4-Gao single | RGS19-Gao conf
COc1ccc([N+](=O)[O-])cc1NC(=O)Cc1ccc(C)cc1 | 84 | 68 | 9 | 6 | -0.2* | 79 | 84* | 1 | 102 | 100 | 99 | 102 | 86
Cc1cc(-c2nnc(CCC(=O)N3CCN(Cc4cccc(F)c4)CC3)o2)c(C)o1 | 100 | 97 | 11 | 10 | 103 | 103 | · | · | · | · | · | · | ·
COc1c(Cl)cc(Cl)cc1/C=C/C(=O)c1ccc(NC(=O)c2cccs2)cc1 | 25* | 22* | 10 | -1 | 9.2* | 16* | · | 2 | 100 | 100 | 101 | 100 | 103
O=C1CC(/C=C/c2ccncc2)=Nc2ccccc2N1 | 117 | 96 | 24 | 99* | 96 | 162*[activator] | 117* | -2 | 102 | 100 | 103 | 102 | 89
O=C(C1=C[C@@H](c2ccc(Br)cc2)C[C@@H](OCCCCO)O1)N1CCN(Cc2ccccc2)CC1 | 103 | 103 | 17 | 5 | 104 | 105 | · | · | · | · | · | · | ·
COC(=O)C(NC(=O)C(C)NC(=O)OCc1ccccc1)C(C)C (stereo not drawn) | 101 | 99 | · | 8 | 97 | ? | · | · | · | · | · | · | ·
CC(=O)N1CCN(c2ccc(NCc3cccs3)cc2)CC1 | 50* | 46* | 18 | 3 | 30 | 40* | · | 1 | 105 | 104 | 101 | 99 | 108
COc1ccc(NC(=O)/C(C#N)=C\c2ccc(N3CCOCC3)o2)cc1 | 103 | 99 | 13 | 15 | 102 | 102 | · | · | · | · | · | · | ·
C#CCSc1nnc(-c2ccccc2)c(=O)[nH]1 | 21* | 13* | 13 | 1 | 10* | 17* | · | -2 | 101 | 90 | 99 | 97 | 80
COCCn1c(C)cc(/C=C2/SC(=O)N(C(C)C(=O)OC)C2=O)c1C (stereo not drawn) | 222*[activator] | 107 | · | 129* | 225*[activator] | ? | · | 1 | 100 | 96 | 97 | 97 | 91
CCCc1ccc(C(=O)NC(=O)c2ccccc2O)cc1 | 33* | 53* | · | 2 | 32 | ? | · | -1 | 100 | 98 | 98 | 99 | 102
CCc1nc(SCc2ccccn2)[nH]c(=O)c1C | 104 | 102 | 11 | 12 | 104 | 104 | · | · | · | · | · | · | ·
COc1ccc(-n2nnc3c(=O)n(CC(=O)Nc4cc(C)on4)cnc32)cc1OC | 103 | 109 | 9 | 28 | 111 | 106 | · | · | · | · | · | · | ·
CC(OC(=O)c1ccccc1NS(=O)(=O)c1cccc(N)c1)C(=O)N(C)Cc1ccccc1 (stereo not drawn) | 91 | 73 | 8 | 8 | 12* | 86 | 91* | 1 | 100 | 104 | 102 | 102 | 91
Cc1cc(C)cc(N(CC(=O)NCCSCc2ccccc2)S(C)(=O)=O)c1 | 119 | 104 | 10 | 77* | 108 | 180*[activator] | 119* | 0 | 100 | 47* | 82 | 60* | 48*
C#Cc1ccc([C@H]2C=C(C(=O)NCc3ccccc3)O[C@@H](OCC)[C@@H]2CCCO)cc1 | 101 | 103 | 21 | 6 | 100 | 101 | · | · | · | · | · | · | ·
COc1cc(OC)cc(-c2nc(-c3ccccc3OC)no2)c1 | 0.9* | 14* | 65 | -2 | 3.8* | 10* | · | -2 | 109 | 109 | 109 | 111 | 110
COCCCN1CN(Cc2ccccc2)CNC1=S | 79 | 72 | 15 | 6 | -3.3* | 83 | 79* | 0 | 99 | 100 | 101 | 99 | 94
CCOC(=O)C1CCCN(c2c(N3CCN(C)CC3)c(=O)c2=O)C1 (stereo not drawn) | 103 | 110 | 26 | 17 | 110 | 115 | · | · | · | · | · | · | ·
CS(=O)(=O)N(CC(=O)Nc1cccnc1)c1ccc2c(c1)OCCO2 | 109 | 109 | 35 | 9 | 140 | 101 | · | · | · | · | · | · | ·
COc1cccc(-c2noc(CCCC(=O)N3CCOCC3)n2)c1 | 95 | 98 | 23 | 14 | 103 | 102 | · | · | · | · | · | · | ·
Cn1c(CSCc2ccc(Cl)cc2)nnc1SCC(=O)Nc1nccs1 | 104 | 102 | 17 | 20 | 109 | 103 | · | · | · | · | · | · | ·
COc1cccc(N/C=C/C(=O)c2ccc(Cl)cc2)c1 | 89 | 82 | 6 | 1 | 66 | 95 | · | · | · | · | · | · | ·
Cn1c(SCC(=O)NCCN2C(=O)CSC2=O)nnc1-c1ccccc1 | 124 | 107 | 9 | 138* | 130 | 213*[activator] | 124* | -1 | 103 | 105 | 103 | 104 | 103
Nc1[nH]nc2nc(-c3ccccc3)[nH]c(=O)c12 | 100 | 101 | · | 6 | 101 | ? | · | · | · | · | · | · | ·
SMILES | RGS4-Gao reg | RGS8-Gao | GSH bead fluor | Avidin fluor | RGS16-Gao | RGS7-Gao | RGS-Gao | Biotin-avidin | RGS8-Gao single | RGS7-Gao confirm | RGS16-Gao conf | RGS4-Gao single | RGS19-Gao conf
CCOC(=O)c1ccc(NC(=O)C2(c3ccccc3)CCCC2)cc1 | 131 | 144*[activator] | 7 | 5 | 321 | 123 | 131* | · | · | · | · | · | ·
CCc1ccc(C2CC(c3ccco3)=NN2S(C)(=O)=O)cc1 (stereo not drawn) | · | · | 18 | · | · | · | · | -1 | 99 | 105 | 98 | 100 | 92
Cc1cc(OCC(=O)Nc2ccccc2F)nc(C(C)C)n1 | 99 | 100 | 39 | 11 | 102 | 102 | · | · | · | · | · | · | ·
Cc1nnc(NC(=O)CSc2nnc(CCc3nc4ccccc4[nH]3)n2C)s1 | 103 | 104 | 5 | 8 | 102 | 97 | · | · | · | · | · | · | ·
COC(=O)C1=C(C)N(Cc2ccco2)C(=O)/C1=C\c1ccc(N(C)C)cc1 | 111 | 130 | 7 | 14 | 231*[activator] | 110 | 111* | 0 | 100 | 98 | 102 | 101 | 106
CCOC(=O)C1(Cc2ccc(OC)cc2)CCN(C(=O)CCn2cccn2)CC1 | 98 | 100 | · | 6 | 100 | ? | · | · | · | · | · | · | ·
Cc1cc(=O)oc2cc(NC(=O)CC3(CC(=O)O)CCCC3)ccc12 | 98 | 100 | · | 3 | 98 | ? | · | · | · | · | · | · | ·
O=S(=O)(NCc1ccccc1F)c1cccc(S(=O)(=O)N2CCOCC2)c1 | 102 | 98 | 11 | 9 | 101 | 100 | · | · | · | · | · | · | ·
